LmPK inhibitor: qHTS Assay for Inhibitors of Leishmania Mexicana Pyruvate Kinase (LmPK) | Q27686 | purified LmPK, Kinase-Glo ATP luminescence, 1 h | Potency, µM (highest dose often 57.5 µM), most hits filed as inhibitors | hit rate 0.37% among 290,000
Target sequence (Q27686 whole entry, looked up): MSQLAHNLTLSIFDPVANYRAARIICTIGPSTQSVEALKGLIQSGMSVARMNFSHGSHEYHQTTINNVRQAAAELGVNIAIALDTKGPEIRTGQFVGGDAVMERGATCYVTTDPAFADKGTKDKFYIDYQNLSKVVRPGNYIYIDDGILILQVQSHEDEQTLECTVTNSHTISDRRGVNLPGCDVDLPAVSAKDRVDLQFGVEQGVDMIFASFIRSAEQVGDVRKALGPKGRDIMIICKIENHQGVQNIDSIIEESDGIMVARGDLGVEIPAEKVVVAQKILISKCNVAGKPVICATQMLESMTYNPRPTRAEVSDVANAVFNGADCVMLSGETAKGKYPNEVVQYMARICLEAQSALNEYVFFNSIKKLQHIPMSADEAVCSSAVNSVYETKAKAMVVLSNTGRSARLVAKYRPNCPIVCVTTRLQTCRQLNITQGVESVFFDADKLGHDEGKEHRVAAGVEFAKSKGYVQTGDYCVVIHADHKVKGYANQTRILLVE
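In 50 mM imidazole pH 7.2 with 7 mM MgCl2, LmPK (0.1 nM) turned over PEP (0.5 mM) and ADP (0.1 mM) for 1 h at room temperature. Luciferase read-out of ATP.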
VACV mCherry inh: qHTS for Stage-Specific Inhibitors of Vaccinia Orthopoxvirus: mCherry Reporter Primary qHTS | Potency, µM (titrated, usually from 36.5 µM), actives largely listed as inhibitors | hit rate 0.63% among 310,000 | Vaccinia virus mCherry reporter infection, fluorescence; calls by dose curve; tested in A549 cells; note: nearly all actives have a fitted effect of over 35% in size
HCMV inh: qHTS Assay for inhibitors of the human cytomegalovirus (HCMV); hit rate 4.5% among 410,000; activity change, negative = inhibition, % at 57.5 µM; AID 1259415, 2018; HFF cells, HCMV-luciferase reporter, 72 h; hits give low values; in the data active = activity change below about -60%; inconclusive = no clear call, values can overlap the other calls; inactive = above about -39%
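After 16 h attachment at 37C, HFF cells received test compound and HCMV-luciferase (1 PFU/cell); reporter luminescence read 72 h later, data normalized against buffer-only and known inhibitor Salinomycin.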
VACV Venus inh: qHTS for Stage-Specific Inhibitors of Vaccinia Orthopoxvirus: Venus Reporter Primary qHTS; Vaccinia virus Venus reporter expression, fluorescence; Potency, µM (doses to about 36.5 µM), hits mostly inhibitors; hit rate 0.46% among 330,000; AID 720580, 2013; calls by dose curve; tested in A549 cells; note: nearly all actives have a fitted effect of over 30% in size
TbPYK inhibitor: qHTS of Trypanosoma Brucei Inhibitors. Potency, µM (top dose mostly 76.8 µM), actives largely listed as inhibitors. hit rate 0.12% among 410,000. TbPYK enzyme, Kinase-Glo Plus ATP luminescence, 45 min. AID 624173, 2012; note: nearly all actives have a fitted effect of over 50% in size
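Screened from lowest to highest concentration, compounds were pinned into TbPYK/substrate mixtures, and ADP (130 uM final) was added. Plates sat at room temperature for 45 min prior to Kinase-Glo Plus detection by luminescence.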
Hits are given with their value; – = inactive; ? = inconclusive; · = no result given; [ ] = another dose, or the depositor's remark. Shown are actives, neighbours in structure and some others; about 5% of the full set was active somewhere. Unless noted, calls come from the whole dose curve; as a rule, active = well fitted curve in the direction sought with a large enough effect; inconclusive = small, poorly fitted or top-dose-only effect, or another doubt; inactive = no such curve, though single readings can be large; an effect the other way counts as inactive or inconclusive.

SMILES	LmPK inhibitor	VACV mCherry inh	HCMV inh	VACV Venus inh	TbPYK inhibitor
COC(=O)[C@@H]1C[C@]2(OC(=O)c3ccccc3)C=CC(=O)C[C@@H]2N1C(=O)OCc1ccccc1	–	–	-98	–	–
O=c1cc(CN2CCN(c3ccccc3)CC2)nc2scc(-c3ccccc3)n12	–	–	–	–	–
O=C(CC(Nc1ccccc1)C(=O)O)c1ccccc1 (stereo unspecified)	?	–	–	–	–
CCOc1cccc(CC(=O)N2CCc3c([nH]c4ccccc34)C2c2ccccc2)c1OCC (stereo unspecified)	·	–	–	–	–
O=C(O)c1ccc(N/N=C/c2ccc3nccnc3c2)cc1	16µM	·	-78	·	?
CCCS(=O)(=O)NC(=O)C1(C)CCN(C(=O)Cc2ccc3ccccc3c2)C1 (stereo unspecified)	·	–	–	–	–
C=CCN1C(=O)C(CC(=O)NCC)SC1=Nc1cc(Cl)ccc1Cl (stereo unspecified)	–	–	–	–	–
COc1ccc(CN(CCN(C)C)c2ncccn2)cc1	·	–	·	?	–
O=[N+]([O-])c1cccnc1N1CCN(c2ccccc2F)CC1	–	–	-60.7	–	–
CCCCc1ccc(S(=O)(=O)NCCc2ccncc2)cc1	–	·	-63	?	–
CN1CCN(NC(=S)Nc2ccc(Oc3ccccc3)cc2)CC1	–	–	-66.9	–	–
COc1ccccc1NS(=O)(=O)c1ccc(N/N=C(\C)C(C)C)c([N+](=O)[O-])c1	–	–	-61.1	–	–
CCCNC1=C(N(C(C)=O)c2cccc(F)c2)C(=O)c2ccccc2C1=O	–	14µM	-100	13µM	–
CCCN1CCC(=O)N([C@H](CO)CC(C)C)CC1	–	–	-61	–	–
Cc1ccc(C(=O)N2CCc3ccccc32)o1	14.1µM	–	–	–	–
CCOC(=O)[C@]12Cc3c(cc(OC)c(OC)c3OC)[C@H]1N(C)C(=O)c1cc(OC)ccc12	·	–	-101	–	–
Cc1ccc(/C=C2\C(=O)NC(=S)N(c3ccc(F)cc3)C2=O)s1	–	–	–	–	?
O=C(N/N=C/c1cc2c3c(c1O)CCCN3CCC2)c1ccccc1O	–	?	-100	?	–
CCOc1cc(CNCCSc2nnnn2-c2ccccc2)ccc1OC	·	–	–	–	–
Oc1ccc(NC(=S)N=Nc2c(O)[nH]c3ccc(Br)cc23)cc1	–	?	-91	–	–
CCOc1cc(C2C(C(=O)OC)=C(C)N=C3SCCC(=O)N32)ccc1OC(C)=O (stereo unspecified)	–	·	–	–	–
CC1CCN(S(=O)(=O)c2cc(C(=O)NC3(C)CCS(=O)(=O)C3)ccc2Br)CC1 (stereo unspecified)	·	·	-61	·	–
CC(=O)CCc1c(C)nc2ccc(C)cc2c1Cl	–	?	-80	?	–
Cc1cccc2cc(COC(=O)c3ccccc3)c(=O)[nH]c12	–	·	–	–	–
O=C(Nc1c(Cl)cccc1Cl)Oc1cccc2cccnc12	·	?	-97.8	?	–
SMILES	LmPK inhibitor	VACV mCherry inh	HCMV inh	VACV Venus inh	TbPYK inhibitor
CN(C)CCNc1cccc2sc3ccc(O)cc3c(=O)c12	·	?	–	?	–
COc1cc(C2c3cc4c(cc3C(O[C@@H]3OC5COC(c6cccs6)OC5C(O)C3O)C3COC(=O)C23)OCO4)cc(OC)c1O (stereo partly specified)	·	·	·	·	–
O=C(NCc1ccccc1)C1CCC(CNS(=O)(=O)c2cccs2)CC1 (stereo unspecified)	–	–	–	–	–
O=C(Nc1ccc(F)cc1F)c1cc(-c2ccccc2O)no1	·	–	–	–	–
CCOC(=O)N1CCC(NC(=O)c2ccc3c(c2)ncn3C2CCCC2)CC1	–	·	-68	·	–
CC(=O)O/N=C/c1c(N2CCOCC2)n(C)c2ccccc12	–	·	-93.5	·	–
Cc1ccc(CNC(=O)CCCc2c[nH]c3ccccc23)cc1	–	?	–	–	–
CC(C)CNc1nc(NC(C)(C)C)nc(Oc2ccc(=O)[nH]n2)n1	–	–	–	–	–
O=C(CSc1nnc(-c2ccccc2O)o1)N1CCc2ccccc2C1	–	·	–	·	–
COc1ccccc1-n1cnc2c(c1=O)c1nc3ccccc3nc1n2CCc1ccccc1	–	–	?	–	–
CCOc1ccc(S(=O)(=O)N2CCN(CC)CC2)cc1NC(=O)c1ccccc1F	–	–	-83.8	–	–
COc1ccc(C2CC(c3ccc(F)cc3)n3nc(NS(C)(=O)=O)nc3N2)cc1 (stereo unspecified)	–	–	–	–	–
O=[N+]([O-])c1cc([N+](=O)[O-])c(Oc2cc(F)ccc2F)cc1NN1CCCCC1	–	?	-85.2	–	–
O=C(NCC1CCCO1)c1cccc(Oc2ccccc2)c1 (stereo unspecified)	–	–	–	–	–
Cc1onc(-c2ccccc2)c1C(=O)N1CCC(C)CC1	–	–	–	–	–
N#CC(c1cccc(Cl)c1)c1ccc2c(C(F)(F)F)cc(C(F)(F)F)nc2n1 (stereo unspecified)	–	·	-104	2.2µM	–
Cc1cccc(C(=O)N2CCCC(CCC(=O)N3CCN(c4ccccn4)CC3)C2)c1C (stereo unspecified)	–	·	-86	·	–
Cc1oc2ncn(C)c(=O)c2c1C(=O)N1CCN(c2ccccc2F)CC1	·	–	–	–	–
COc1ccc(C(=O)OCC(=O)Nc2ccc(Cl)c(C(F)(F)F)c2)c(OC)c1OC	–	–	-62	–	–
COc1ccc(S(=O)(=O)N2CCN(C(=O)c3cc(C)on3)CC2)cc1	·	·	–	·	–
CC(C)CNC(=O)CN1C(=O)NC2(CCCc3ccccc32)C1=O (stereo unspecified)	–	–	–	–	–
COc1ccc(CC(=O)N2CCc3cc(OC)c(OC)cc3C2COc2ccc(OC)cc2)cc1 (stereo unspecified)	·	–	–	–	–
CCN1CCN(Cc2ccc(NC(=O)c3cc(NC(=O)c4cnnc5ccccc45)cc(OC)c3)cc2C(F)(F)F)CC1	–	?	-94	10µM	–
c1ccc(-c2ccc3c(n2)CCCO3)cc1	·	–	–	–	–
O=C(CSc1ncnc2c1cnn2-c1ccc(Cl)cc1)NCc1ccc2c(c1)OCO2	–	–	–	–	–
SMILES	LmPK inhibitor	VACV mCherry inh	HCMV inh	VACV Venus inh	TbPYK inhibitor
O=C(NC1CCCC1)C1C(c2ccccc2)=Nc2ccccc2N1C(=O)c1ccc(C(F)(F)F)cc1 (stereo unspecified)	·	–	-83.4	–	·
S=c1[nH]nc(-c2ccccc2)n1/N=C/c1cccs1	?	–	·	–	11.2µM
CCCN1C(=O)C(=O)c2cc(Cl)ccc21	·	–	-86	–	–
Cc1ccc(NC(=O)C2CCN(C(=O)NCc3ccccc3)CC2)cc1C	–	–	–	–	–
CCCCCCNC(=O)CCc1nc2cccnc2n1Cc1ccc(OC)cc1	–	·	–	·	–
COc1cc(C=C2C(=O)C=CC2=O)ccc1O	·	?	-88	?	3.5µM
CCN(CC)CCCN(C)C(=O)Cn1nc(Cc2ccncc2)c2ccccc2c1=O	–	–	?	–	–
CCOC(=O)C1CCN(Cc2nc3ccccc3c(=O)n2-c2ccc(F)cc2)CC1	–	–	–	–	–
CCOC(=O)c1ccc(NC(=O)c2nc[nH]c2C(=O)N2CCc3ccccc3C2)cc1	–	–	–	–	–
CCN(Cc1ccccc1)S(=O)(=O)c1cc(Br)cc2c1N(C(=O)C1CC1)CC2	·	–	?	–	–

Screens as filed in PubChem BioAssay.
